# Test results as given in PubChem BioAssay (NCATS).
# Inconclusive results are not listed. Entries that show only a call come without a potency. A number with no mark means an inactive call. Activity calls are given as the source filed them. Calls come from the whole dose curve; as a rule, active = well fitted curve in the direction sought with a large enough effect; inconclusive = small, poorly fitted or top-dose-only effect, or another doubt; inactive = no such curve, though single readings can be large; an effect the other way counts as inactive or inconclusive.
# Test: qHTS of pediatric cancer cell lines to identify multiple opportunities for drug repurposing: Primary screen for RD cells (AID 1347104); note: nearly all actives have a fitted effect of over 55% in size
# Details: RD rhabdomyosarcoma viability, CellTiter-Glo luminescence, 48 h; series mostly up to 46 µM
# Outline: (§1)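 Cells seeded at 500-1,000 cells/well in growth media, rested 5 hours at 37 degrees C, 5% CO2, then dosed; MIPE compounds at 11-point (from 0.78 nM) and NPC at 8-point (from 0.59 nM) final concentrations. Viability by CellTiter-Glo luminescence after 48 hours.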
row,Structure (SMILES),Potency
1,CC(=O)O[C@]1(C(C)=O)CC[C@H]2[C@@H]3C=C(C)C4=CC(=O)CC[C@]4(C)[C@H]3CC[C@@]21C,inactive
2,CCCCNc1ccc(C(=O)OCCOCCOCCOCCOCCOCCOCCOCCOCCOC)cc1,inactive
3,CN1CCC(OC(c2ccccc2)c2ccccc2)CC1,inactive
4,CCCCOC(=O)CC(CC(=O)OCCCC)(OC(C)=O)C(=O)OCCCC,inactive
5,CCOC(=O)C(C#N)=C(c1ccccc1)c1ccccc1,inactive
6,CC(=O)OCC(=O)[C@H]1CC[C@H]2[C@@H]3CCC4=CC(=O)CC[C@]4(C)[C@H]3CC[C@]12C,inactive
7,CCCCCCCCCCCCSCCOCCO,inactive
8,CCCCN=C(N)N=C(N)N,inactive
9,O=C1c2cccc3c2[C@H](CCC3)CN1[C@@H]1CN2CCC1CC2,inactive

# Test: qHTS of pediatric cancer cell lines to identify multiple opportunities for drug repurposing: Primary screen for MG 63 (6-TG R) cells (AID 1347105); note: nearly all actives have a fitted effect of over 50% in size
# Details: MG 63 (6-TG R) viability, CellTiter-Glo, 48 h; series mostly up to 46 µM
# Outline: as §1
row,Structure (SMILES),Potency
1,CC1(COc2ccc(CC3SC(=O)NC3=O)cc2)CCCCC1 (stereo not drawn),inactive
2,CN1CCN(c2cc3c(cc2F)c(=O)c(C(=O)O)cn3-c2ccc(F)cc2)CC1,inactive
3,CCCCN1C[C@H](O)[C@@H](O)[C@H](O)[C@H]1CO,inactive
4,O=C(O)CCNC(=O)c1ccccc1,inactive
5,CCN1CCCC(OC(=O)C(c2ccccc2)c2ccccc2)C1 (stereo not drawn),inactive
6,CC(=O)O[C@]1(C(C)=O)CC[C@H]2[C@@H]3C=C(C)C4=CC(=O)CC[C@]4(C)[C@H]3CC[C@@]21C,inactive
7,COc1cc(O)c(C(=O)c2ccccc2)cc1S(=O)(=O)O,inactive
8,Cc1cccc(C)c1NC(=O)CN1CCCCCC1,inactive
9,CN(C)C(=O)Nc1ccc(Cl)c(Cl)c1,inactive
10,CCOc1ccccc1C(N)=O,inactive
11,CC1=C(C(=O)O)N2C(=O)[C@@H](NC(=O)[C@H](N)c3ccccc3)[C@H]2SC1,inactive
12,CCCCNc1ccc(C(=O)OCCOCCOCCOCCOCCOCCOCCOCCOCCOC)cc1,inactive
13,CCCCCCCCCCCCCCCCO,inactive
14,C#C[C@]1(O)CC[C@H]2[C@@H]3CCC4=CC(=O)CC[C@@H]4[C@H]3CC[C@@]21CC,inactive
15,CN1CCC(OC(c2ccccc2)c2ccccc2)CC1,inactive
16,CCCCOC(=O)CC(CC(=O)OCCCC)(OC(C)=O)C(=O)OCCCC,inactive
17,CCOC(=O)C(C#N)=C(c1ccccc1)c1ccccc1,inactive
18,COc1cc(C)nc(-n2nc(C)cc2OC)n1,inactive
19,C/C=C/C=N/NC(=O)c1ccncc1,inactive
20,COc1ccc(C(=O)c2ccccc2)c(O)c1,inactive
21,CC(=O)OCC(=O)[C@H]1CC[C@H]2[C@@H]3CCC4=CC(=O)CC[C@]4(C)[C@H]3CC[C@]12C,inactive
22,CCCCCCCCCCCCSCCOCCO,inactive
23,CCCCN=C(N)N=C(N)N,inactive
24,O=C1OC(CN2CCOCC2)CN1/N=C/c1ccc([N+](=O)[O-])o1 (stereo not drawn),inactive
25,CC(C)[C@@H]1CC[C@@H](C)CC1=O,inactive
26,FC(F)(F)C(F)(F)C(F)(F)C(F)(F)C(F)(F)C(F)(F)C(F)(F)C(F)(F)Br,inactive
27,CC(O)Cn1cnc2c1c(=O)n(C)c(=O)n2C (stereo not drawn),inactive
28,O=C1c2cccc3c2[C@H](CCC3)CN1[C@@H]1CN2CCC1CC2,inactive

# Test: qHTS of pediatric cancer cell lines to identify multiple opportunities for drug repurposing: Primary screen for control Hh wild type fibroblast cells (AID 1347106);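 note: a drop in luminescence marks cytotoxicity and a rise apparent proliferation; nearly all actives have a fitted effect of over 55% in size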
# Details: Hh wild-type fibroblast viability, CellTiter-Glo luminescence, 48 h; series mostly up to 46 µM
# Outline: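 Viability after 48 h compound treatment at 37C, 500-1,000 cells/well, read as ATP luminescence with CellTiter-Glo. Primary screens used 11-point (MIPE, 0.78 nM-46 µM) or 8-point (NPC, 0.59 nM-46 µM) final concentrations; follow-up screens used 11-point dilutions.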
Structure (SMILES),Potency,"activity change, negative = cytotoxic"
CC1(COc2ccc(CC3SC(=O)NC3=O)cc2)CCCCC1 (stereo not drawn),inactive,
CN1CCN(c2cc3c(cc2F)c(=O)c(C(=O)O)cn3-c2ccc(F)cc2)CC1,inactive,
CCCCN1C[C@H](O)[C@@H](O)[C@H](O)[C@H]1CO,inactive,
CCCCCCCCCCCCOCCOCCOCCOCCOCCOCCOCCOCCOCCO,inactive,
O=C(O)CCNC(=O)c1ccccc1,inactive,
CC(C)Cn1cnc2c1c(=O)n(C)c(=O)n2C,inactive,
CCN1CCCC(OC(=O)C(c2ccccc2)c2ccccc2)C1 (stereo not drawn),inactive,
CC(=O)O[C@]1(C(C)=O)CC[C@H]2[C@@H]3C=C(C)C4=CC(=O)CC[C@]4(C)[C@H]3CC[C@@]21C,inactive,
COc1cc(O)c(C(=O)c2ccccc2)cc1S(=O)(=O)O,inactive,
Cc1nc(-c2ccc(Cl)cc2)oc1COC(C)(C)C(=O)O,inactive,
Cc1cccc(C)c1NC(=O)CN1CCCCCC1,inactive,
CN(C)C(=O)Nc1ccc(Cl)c(Cl)c1,inactive,
CCOc1ccccc1C(N)=O,inactive,
CC1=C(C(=O)O)N2C(=O)[C@@H](NC(=O)[C@H](N)c3ccccc3)[C@H]2SC1,inactive,
CCCCNc1ccc(C(=O)OCCOCCOCCOCCOCCOCCOCCOCCOCCOC)cc1,inactive,
CCCCCCCCCCCCCCCCO,inactive,
C#C[C@]1(O)CC[C@H]2[C@@H]3CCC4=CC(=O)CC[C@@H]4[C@H]3CC[C@@]21CC,inactive,
CCC(C(=O)OCCOCCN(CC)CC)c1ccccc1 (stereo not drawn),inactive,

Structure (SMILES),Potency,"activity change, negative = cytotoxic"
CN1CCC(OC(c2ccccc2)c2ccccc2)CC1,inactive,
CCN[C@@H]1C[C@H](N)[C@@H](OC2OC(CN)=CCC2N)[C@H](O)[C@H]1O[C@H]1OC[C@](C)(O)[C@H](NC)[C@H]1O (stereo partly drawn),,8.24% [at 0.597 µM]
CCCCOC(=O)CC(CC(=O)OCCCC)(OC(C)=O)C(=O)OCCCC,inactive,
CCOC(=O)C(C#N)=C(c1ccccc1)c1ccccc1,inactive,
COc1cc(C)nc(-n2nc(C)cc2OC)n1,inactive,
C/C=C/C=N/NC(=O)c1ccncc1,inactive,
COc1ccc(C(=O)c2ccccc2)c(O)c1,inactive,
CC(=O)OCC(=O)[C@H]1CC[C@H]2[C@@H]3CCC4=CC(=O)CC[C@]4(C)[C@H]3CC[C@]12C,inactive,
CCCCCCCCCCCCSCCOCCO,inactive,
Cl/C(=C\n1cncn1)c1ccc(Cl)cc1Cl,inactive,
CCCCN=C(N)N=C(N)N,inactive,
CCOC(=O)c1c(N)sc2c1CCN(Cc1ccccc1)C2,inactive,
CCOC(=O)Nc1ccc2c(c1)N(C(=O)CCN1CCOCC1)c1ccccc1S2,inactive,
O=C1OC(CN2CCOCC2)CN1/N=C/c1ccc([N+](=O)[O-])o1 (stereo not drawn),inactive,
CC(C)[C@@H]1CC[C@@H](C)CC1=O,inactive,
FC(F)(F)C(F)(F)C(F)(F)C(F)(F)C(F)(F)C(F)(F)C(F)(F)C(F)(F)Br,inactive,
CC(O)Cn1cnc2c1c(=O)n(C)c(=O)n2C (stereo not drawn),inactive,
O=C1c2cccc3c2[C@H](CCC3)CN1[C@@H]1CN2CCC1CC2,inactive,
